Holding throughout (experiment): NCI-60 one-dose screen, 48 h (100 = growth as untreated, 0 = no growth, -100 = all killed)
One test has as its system NCI-H226 lung. Conditions: 10 µM unless noted.
For the next test, the system named is NCI-H322M lung. Conditions: 10 µM unless noted.
A further test relates to HOP-62 NSCLC. Conditions: 10 µM unless noted.
The next test has as its system NCI-H460 lung. Conditions: 10 µM unless noted.
In a further test the test system is HOP-92 NSCLC. Conditions: 10 µM unless noted.
The test system of another test is NCI-H522 lung. Conditions: 10 µM unless noted.
A further test relates to A549/ATCC NSCLC. Conditions: 10 µM unless noted.
The subject of a further test is 786-0 renal. Conditions: 10 µM unless noted.
The next test has as its system COLO 205 colon. Conditions: 10 µM unless noted.
The test system of another test is DU-145 prostate. Conditions: 10 µM unless noted.
The subject of the next test is K-562 leukemia. Conditions: 10 µM unless noted.
The subject of the next test is MALME-3M melanoma. Conditions: 10 µM unless noted.
In another test the test system is MDA-MB-231 breast. Conditions: 10 µM unless noted.
The next test has as its system RXF 393 renal. Conditions: 10 µM unless noted.
For a further test, the system named is SF-268 CNS. Conditions: 10 µM unless noted.
Another test deals with SF-295 CNS. Conditions: 10 µM unless noted.
For a further test, the system named is SF-539 CNS. Conditions: 10 µM unless noted.
The test system of another test is M14 melanoma. Conditions: 10 µM unless noted.
For another test, the system named is UACC-257 melanoma. Conditions: 10 µM.

The panel holds about 83,000 compounds, 20% with a hit somewhere; the sample as a whole holds those more often.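 Cells were grown in 96-well plates and exposed to the test compound at a single concentration for 48 hours; results are reported as percent growth, with values below 10 considered active.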 Unmarked numbers belong to inactive results. The source made the active and inactive calls.

On to `CN(C)c1nc(N)c(N=O)c(N)n1`, for which the growth is 112% with NCI-H226 lung; 111% with NCI-H322M lung; 107% in the test with HOP-62 NSCLC; 110% in the test on NCI-H460 lung; 102% with HOP-92 NSCLC; 106% in the test on NCI-H522 lung. Also, the growth in the test on A549/ATCC NSCLC is 109%; in the test on 786-0 renal it was 106%; in the test with COLO 205 colon it was 127%; with DU-145 prostate, 113%; with K-562 leukemia, 103%; with MALME-3M melanoma it was 118%. Further, the growth was 108% in the test on MDA-MB-231 breast; 118% with RXF 393 renal; 110% with SF-268 CNS; 127% in the test on SF-295 CNS; 110% with SF-539 CNS; 111% in the test on M14 melanoma.

With `O=c1cc(C2NCCc3c2[nH]c2ccccc32)c2c(ccc3ccccc32)o1` (centres undefined), the growth in the test with NCI-H226 lung was 77%; in the test with NCI-H322M lung it was 62.7%; in the test on HOP-62 NSCLC, 82.4%; in the test with NCI-H460 lung it was 48.1%; with HOP-92 NSCLC, 41%; with NCI-H522 lung, 62.4%. The growth is 67.9% in the test with A549/ATCC NSCLC; 59.1% in the test on 786-0 renal; 65.3% in the test with COLO 205 colon; 59.6% in the test with DU-145 prostate; 52.9% in the test with K-562 leukemia; 60.1% in the test on MALME-3M melanoma. Also, the growth in the test with MDA-MB-231 breast was 80.7%; with RXF 393 renal, 44.2%; with SF-268 CNS it was 85.9%; in the test on SF-295 CNS, 81.8%; in the test on SF-539 CNS it was 79.4%; in the test on M14 melanoma, 65.2%.

On to `CCOC(=O)[C@H](CSSc1ncnc2cc[nH]c12)NC(=O)[C@@H](C)c1ccc2cc(OC)ccc2c1`, for which the growth with NCI-H226 lung is 39.9%; with NCI-H322M lung, 10.7%; in the test on HOP-62 NSCLC it was 23.2%; in the test with NCI-H460 lung, 32.7%; in the test on HOP-92 NSCLC, 46%; in the test with A549/ATCC NSCLC, 59.9%. Besides, the growth with 786-0 renal is 25.5%; in the test with COLO 205 colon it was 3.67% (active); in the test on DU-145 prostate, 33.4%; with K-562 leukemia it was 13.5%; in the test on MALME-3M melanoma, 56.2%; in the test on MDA-MB-231 breast it was 28.2%. Also, the growth is 57.9% in the test on RXF 393 renal; 33.1% in the test with SF-268 CNS; 16.7% with SF-295 CNS; 11.4% with SF-539 CNS; 28.2% in the test on UACC-257 melanoma; 6.45% (active) in the test with M14 melanoma.

For the compound `O=C1c2ccccc2C(=O)c2c1oc1oc3c(c(=O)c21)c(=O)n(-c1ccccc1)c1ccccc31`, the growth was 86.3% in the test with NCI-H226 lung; 63.5% in the test with NCI-H322M lung; 36.1% in the test with HOP-62 NSCLC; 33.6% in the test on NCI-H460 lung; 80% in the test with HOP-92 NSCLC; 19.4% with NCI-H522 lung. Further, the growth in the test with A549/ATCC NSCLC is 37.7%; in the test on 786-0 renal it was 97.9%; in the test on COLO 205 colon, 92.7%; with DU-145 prostate, 94.4%; in the test with K-562 leukemia, 26.8%; in the test on MALME-3M melanoma, 42%. In addition, the growth was 97.3% in the test on MDA-MB-231 breast; -14.1% (active) with RXF 393 renal; 34.3% with SF-268 CNS; 18.4% in the test with SF-295 CNS; -5.45% (active) in the test on SF-539 CNS; 101% with UACC-257 melanoma. Besides, the growth with M14 melanoma is 44.7%.

Regarding `CCOC(=O)CC(C#N)(CC(=O)OCC)C(=O)OCC`, the growth in the test with NCI-H226 lung was 94.5%; in the test on NCI-H322M lung it was 112%; with HOP-62 NSCLC it was 117%; in the test with NCI-H460 lung, 115%; in the test with HOP-92 NSCLC, 68%; in the test on A549/ATCC NSCLC, 84.6%. The growth was 104% with 786-0 renal; 116% with COLO 205 colon; 113% in the test on DU-145 prostate; 111% in the test on K-562 leukemia; 127% in the test with MALME-3M melanoma; 101% with MDA-MB-231 breast. The growth with RXF 393 renal is 99.6%; in the test on SF-268 CNS, 111%; with SF-295 CNS it was 101%; with SF-539 CNS it was 107%; in the test with UACC-257 melanoma, 73.9%; in the test with M14 melanoma, 102%.

Regarding `CC1=CNNc2c3ncnc-3ncn21`, the growth is 99.7% in the test with NCI-H226 lung; 107% in the test with NCI-H322M lung; 95.4% in the test with HOP-62 NSCLC; 108% in the test on NCI-H460 lung; 94.7% in the test with HOP-92 NSCLC; 96.6% in the test with NCI-H522 lung. The growth with A549/ATCC NSCLC was 100%; in the test on 786-0 renal it was 102%; in the test on COLO 205 colon it was 106%; in the test on DU-145 prostate it was 104%; in the test on K-562 leukemia it was 101%; in the test on MALME-3M melanoma it was 102%. The growth was 103% with MDA-MB-231 breast; 103% in the test on SF-268 CNS; 103% in the test with SF-295 CNS; 101% in the test with SF-539 CNS; 109% in the test on UACC-257 melanoma; 108% in the test on M14 melanoma.

Turning to `Cc1ccnc2nc(C(=O)OCC(=O)Nc3ccc(-c4ccccc4)cc3)nn12`, the growth in the test with NCI-H226 lung was 110%; in the test with NCI-H322M lung, 112%; in the test with HOP-62 NSCLC it was 94.5%; in the test with NCI-H460 lung it was 119%; with HOP-92 NSCLC, 69.7%; with NCI-H522 lung it was 107%. Moreover, the growth with A549/ATCC NSCLC was 99.3%; in the test with 786-0 renal, 99.8%; in the test with COLO 205 colon it was 104%; in the test on DU-145 prostate it was 109%; in the test on K-562 leukemia it was 61.8%; in the test with MALME-3M melanoma, 115%. Further, the growth is 104% in the test on MDA-MB-231 breast; 49.7% with RXF 393 renal; 113% in the test on SF-268 CNS; 92.7% in the test with SF-295 CNS; 95.6% in the test on SF-539 CNS; 99.9% with M14 melanoma.

On to `O=C(CSc1nc(-c2ccc(Cl)cc2)cn1-c1ccc(Cl)cc1)c1ccc(Br)cc1`, for which the growth in the test on NCI-H226 lung was 68.4%; in the test on NCI-H322M lung it was 94.2%; with HOP-62 NSCLC, 48.3%; in the test on NCI-H460 lung it was 50.8%; with HOP-92 NSCLC, 43.9%; in the test with NCI-H522 lung, 58.8%. The growth in the test with A549/ATCC NSCLC is 59.2%; in the test with 786-0 renal it was 34.7%; in the test with COLO 205 colon, 81.7%; in the test with DU-145 prostate it was 90.9%; with K-562 leukemia it was 86.4%; in the test with MALME-3M melanoma it was 94%. In addition, the growth in the test on MDA-MB-231 breast is 60.1%; in the test on RXF 393 renal, 67.9%; in the test on SF-268 CNS, 78.1%; with SF-295 CNS, 52.1%; with SF-539 CNS, 84.7%; in the test with M14 melanoma, 89.1%.

Turning to `CCOC(=O)C(Cc1ccccc1)n1c(O)c(C=Nc2ccc(C(=O)OCCN(CC)CC)cc2)sc1=O` (centres undefined), the growth was 96.7% in the test on NCI-H226 lung; 94.4% in the test with NCI-H322M lung; 103% in the test on HOP-62 NSCLC; 99.3% in the test on NCI-H460 lung; 84.2% in the test on HOP-92 NSCLC; 85.7% in the test on NCI-H522 lung. Also, the growth with A549/ATCC NSCLC is 74.4%; in the test with 786-0 renal it was 90.8%; in the test with COLO 205 colon, 95.5%; in the test with DU-145 prostate, 106%; with K-562 leukemia, 89.3%; in the test with MALME-3M melanoma, 90.1%. For the same compound, the growth with MDA-MB-231 breast was 89.3%; in the test with RXF 393 renal it was 84.7%; in the test with SF-268 CNS, 97.2%; with SF-295 CNS it was 104%; in the test with SF-539 CNS, 86.5%; with UACC-257 melanoma, 77.4%. Moreover, in the test with M14 melanoma, the growth was -36.1% (active).

The record behind these values is PubChem BioAssay (NCI).
